# What was measured:
# Assay in all cases: yeast three-hybrid, YBZ-1, SC-Leu-His + 0.5 mM 3-AT, 4 days
# Details in all cases: tags: N-Gal4 AD-HA kept; label: inside an RPR1-promoter hybrid RNA with tandem MS2 sites; ssRNA
# [1] = molecular target: PUM1 PUF domain R1-RAS (Homo sapiens, UniProt Q14671 828-1176, S863R;R864A;Q867S)
# Method in brief: (§1)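 Matching RNA elements and Pumilio-1 PUF domain libraries, randomized at the three base-contacting residues of every repeat, were co-expressed from a centromeric plasmid in strain YBZ-1 (LexA–MS2 coat fusion, HIS3 reporter). The repeat regions were PCR-amplified and Illumina-sequenced from cells grown four days on SC-Leu (input) or SC-Leu-His + 0.5 mM 3-AT (selection). The interaction score is the log change in variant frequency from input to selection. It is computed in log2, with a pseudocount of 1 for absent variants.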
# [2] = molecular target: PUM1 PUF domain R1-KGR (Homo sapiens, UniProt Q14671 828-1176, S863K;R864G;Q867R)
# Method in brief: as §1
# [3] = molecular target: PUM1 PUF domain R5-DFV (Homo sapiens, UniProt Q14671 828-1176, C1007D;R1008F;Q1011V)
# Method in brief: as §1
# [4] = molecular target: PUM1 PUF domain R7-RRI (Homo sapiens, UniProt Q14671 828-1176, S1079R;N1080R;E1083I)
# Method in brief: as §1
# [5] = molecular target: PUM1 PUF domain R5-QLR (Homo sapiens, UniProt Q14671 828-1176, C1007Q;R1008L;Q1011R)
# Method in brief: as §1
# Sequence of PUM1 PUF domain R1-KGR (Q14671 828-1176 S863K/R864G/Q867R): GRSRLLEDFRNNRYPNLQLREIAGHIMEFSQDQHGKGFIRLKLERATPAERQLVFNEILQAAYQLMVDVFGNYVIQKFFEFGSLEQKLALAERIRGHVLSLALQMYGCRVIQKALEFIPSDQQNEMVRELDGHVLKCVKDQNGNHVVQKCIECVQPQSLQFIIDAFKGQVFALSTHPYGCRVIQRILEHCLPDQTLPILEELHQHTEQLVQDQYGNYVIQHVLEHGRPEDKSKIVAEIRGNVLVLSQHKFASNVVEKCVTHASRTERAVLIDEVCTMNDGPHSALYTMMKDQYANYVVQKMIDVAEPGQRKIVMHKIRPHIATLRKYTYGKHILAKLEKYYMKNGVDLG
# Sequence of PUM1 PUF domain R1-RAS (Q14671 828-1176 S863R/R864A/Q867S): as the sequence (Q14671 828-1176 S863K/R864G/Q867R) above, with K36R, G37A, R40S counted along it
# Sequence of PUM1 PUF domain R5-DFV (Q14671 828-1176 C1007D/R1008F/Q1011V): as the sequence (Q14671 828-1176 S863K/R864G/Q867R) above, with K36S, G37R, R40Q, C180D, R181F, Q184V counted along it
sequence,measurement,setting,value
GGCUAGAACUAGUGGAUCCCCCGGCGCCCGGCGGCUCGAGCCCGGGUAAGUGUAAAUUGUCUGCAUGCCGCCGGGCGCCAUGCCUGCAGGUCGACUCUAGAAAACAUG,binding signal,[1],2.89 log2 enrichment (interaction score)
same,binding signal,[2],4.34 log2 enrichment (interaction score)
GGCUAGAACUAGUGGAUCCCCCGGCGCCCGGCGGCUCGAGCCCGGGUAAGUGUGAAUAGUCUGCAUGCCGCCGGGCGCCAUGCCUGCAGGUCGACUCUAGAAAACAUG,binding signal,[3],3.55 log2 enrichment (interaction score)
GGCUAGAACUAGUGGAUCCCCCGGCGCCCGGCGGCUCGAGCCCGGGUAAGUCUAAAUAGUCUGCAUGCCGCCGGGCGCCAUGCCUGCAGGUCGACUCUAGAAAACAUG,binding signal,[4],5.69 log2 enrichment (interaction score)
GGCUAGAACUAGUGGAUCCCCCGGCGCCCGGCGGCUCGAGCCCGGGUAAGUGUUAAUAGUCUGCAUGCCGCCGGGCGCCAUGCCUGCAGGUCGACUCUAGAAAACAUG,binding signal,[5],0.88 log2 enrichment (interaction score)
GGCUAGAACUAGUGGAUCCCCCGGCGCCCGGCGGCUCGAGCCCGGGUAAGUGUAAAUCGUCUGCAUGCCGCCGGGCGCCAUGCCUGCAGGUCGACUCUAGAAAACAUG,binding signal,[1],3.1 log2 enrichment (interaction score)
same,binding signal,[2],3.57 log2 enrichment (interaction score)

# From paper PMC8384837, “Expanding the binding specificity for RNA recognition by a PUF domain”
